GC-B act – human GC-B receptor activators, primary screen, HEK293 GC-B cells, cGMP TR-FRET, EC30 CNP. Atrial natriuretic peptide receptor 2 (Homo sapiens), P20594. 0% at EC30 CNP, 100% saturating CNP. activation, % at 10 µM. 370,000 tested, 0.11% active;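 active = activation at 10 µM reaching about 35% in either raw or pattern-adjusted values, limit read from the data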
GC-A act – GC-A stimulated cGMP production enhancers – HEK293 GC-A cells, cGMP TR-FRET, EC30 ANP, primary screen. Atrial natriuretic peptide receptor 1 (Homo sapiens), P16066. 0% at EC30 ANP, 100% saturating ANP. activation, % at 10 µM. 370,000 tested, 0.14% active; in the data active = activation above about 40%
PG9 binder – binders of HIV-1 gp120 antibody PG9, primary screen, biochemical, TR-FRET | inhibition, % at 6.7 µM | HIV-1 gp120 / PG9 antibody interaction | TR-FRET gp120-PG9 antibody binding | 360,000 tested, 0.43% active; in the data active = inhibition above about 8.5%
V-ATPase pH – regulators of yeast V-ATPase proton pumping, primary screen, pHLuorin cytosolic pH fluorescence; S. cerevisiae; response, % at 10 µM; 350,000 tested, 0.37% active; in the data active = response mostly above about 7.3%, no sharp cut-off; inactive = mostly below about 5.4%; also: actives read high
NR1D1 modulator – modulators of Rev-erb alpha DNA binding, primary screen, biochemical, FITC-DNA, fluorescence polarization, uHTS; Nuclear receptor subfamily 1 group D member 1 (Homo sapiens), P20393; Rev-erbα–FITC-DNA binding, 90 min; activity, % at 10 µM; 370,000 tested, 0.79% active;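 active = activity above about 14%, limit read from the data; passing the limit was not always enough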;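 also: 0% = DMSO wells with 35 nM protein and 100% = DMSO wells with 750 nM protein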
Target sequence (P20393 whole entry, looked up): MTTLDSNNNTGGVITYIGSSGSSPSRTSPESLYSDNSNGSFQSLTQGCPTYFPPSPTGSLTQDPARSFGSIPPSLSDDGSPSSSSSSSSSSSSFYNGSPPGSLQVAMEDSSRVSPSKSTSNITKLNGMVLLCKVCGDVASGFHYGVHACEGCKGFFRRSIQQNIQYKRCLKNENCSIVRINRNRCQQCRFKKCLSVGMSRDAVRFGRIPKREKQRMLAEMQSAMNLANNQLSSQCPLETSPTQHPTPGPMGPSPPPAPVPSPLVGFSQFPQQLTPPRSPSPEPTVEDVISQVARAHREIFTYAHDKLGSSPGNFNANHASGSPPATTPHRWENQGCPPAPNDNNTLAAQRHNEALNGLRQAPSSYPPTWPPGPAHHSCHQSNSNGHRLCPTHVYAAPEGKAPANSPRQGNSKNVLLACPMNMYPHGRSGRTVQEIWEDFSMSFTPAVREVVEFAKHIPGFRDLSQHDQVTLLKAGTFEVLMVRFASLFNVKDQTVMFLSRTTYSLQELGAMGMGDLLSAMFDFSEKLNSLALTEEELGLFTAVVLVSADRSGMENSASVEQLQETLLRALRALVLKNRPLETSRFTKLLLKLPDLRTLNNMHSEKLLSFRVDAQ
PG9 bind confirm – binders of anti-gp120 antibody PG9, confirmation, biochemical, TR-FRET. TR-FRET PG9 antibody binding. AID 651571, 2012. inhibition, % at 6.7 µM. shares compounds with PG9 binder. 1,500 tested, 90% active; in the data active = inhibition above about 9%
PGV04 counter – binders of control antibody PGV04, counter-screen for PG9 antibody binder project, biochemical, TR-FRET, distinct HIV envelope site. shares compounds with PG9 binder. TR-FRET PGV04 antibody-gp120 binding. inhibition, % at 6.7 µM. 1,500 tested, 95% active; in the data active = inhibition above about 9.5%
PG9 binder DR – small-molecule binders of antibody PG9, dose response, biochemical, TR-FRET, HIV-1 gp120 antibody; IC50, µM; AID 651848, 2012; TR-FRET PG9 antibody-gp120 binding inhibition; shares compounds with PG9 binder; 95 tested, under 10 active; in the data active = IC50 below about 10 µM
PGV04 binding DR – binders of control antibody PGV04, dose response, counter-screen for PG9 antibody binder project, biochemical, TR-FRET, distinct HIV envelope site; AID 651937, 2012; IC50, µM; TR-FRET binding to control antibody PGV04; 95 tested, 20% active; shares compounds with PG9 binder
PG126 DR counter – binders of control antibody PG126, dose response, counter-screen for PG9 antibody binder project, biochemical, TR-FRET, distinct HIV envelope site | IC50, µM | TR-FRET binding to antibody PG126, counterscreen | 95 tested, 20% active | shares compounds with PG9 binder
Numbers without * were called inactive; i = inactive; . = no result shown. A selection: hits, their analogues and other compounds. The true share with any hit is near 1.6%. Rule as the data show it, unless noted: active = IC50 below about 9 µM; inactive = the rest.

SMILES	GC-B act	GC-A act	PG9 binder	V-ATPase pH	NR1D1 modulator	PG9 bind confirm	PGV04 counter	others
O=C(Nc1cccc(-c2nc3ncccc3o2)c1)c1cc2ccccc2o1	-6.1	-3.3	-0.7	-0.8	-2.6	.	.
S=c1nc[nH]c2c1[nH]c1ccc(Cl)cc12	2.1	6.6	33.5*	-2.0	-7.3	15.2*	17.0*
Cc1cccc(-c2cccc3c4c([nH]c23)[C@@H]2C[C@H](N(C)C(=O)Nc3ccccc3)[C@H]([C@H](C)O)C(=O)N2CC4)c1	-5.0	-4.7	.	.	5.5	.	.
O=C1CSC(=S)N1N=Cc1c(F)cccc1Cl	3.3	-6.4	-0.3	0.7	2.5	.	.
COc1cccc(C2C(C(=O)c3cc4ccccc4o3)=C(O)C(=O)N2c2cc(C)on2)c1 (stereo unspecified)	6.4	11.4	19.6*	-2.7	-7.7	17.4*	24.9*
O=C(Nc1ccc(Cl)cc1Cl)c1ccc(-c2ccccc2)cc1	5.1	3.5	11.4*	-10.0	0.8	32.6*	48.6*
CCCc1nc2ccccc2c(=O)n1CC(=O)c1ccc(OC)cc1	-3.6	-1.6	10.0*	1.8	1.9	10.8*	15.1*
O=C(Nc1nc2c(Br)cc(Br)cc2c(=O)s1)c1ccco1	35.2*	77.5*	30.0*	0.4	0.8	57.5*	63.2*
CCOC(=O)[C@]12CCCC3=C1N(CCC3)C(=O)[C@@H](CC(=O)N1CCC(c3ccccc3)CC1)C2	5.7	-0.2	.	.	4.2	.	.
Cc1ccc(NC(=O)Cn2cc(C(=O)C3CC3)c3ccccc32)cc1	-4.3	-1.0	10.4*	2.5	0.6	7.8	10.8*
CCc1cc2c(SCC(=O)Nc3cc(C)on3)ncnc2s1	-2.8	-2.5	22.4*	1.7	11.7	32.4*	48.2*
Cc1cc(C)cc(C(=O)OCCN(C)C2CN(Cc3cn(Cc4ccc([N+](=O)[O-])cc4)nn3)S(=O)(=O)C2)c1 (stereo unspecified)	-4.3	0.9	.	.	-5.6	.	.
Cc1ccc(NC(=O)Cn2nnc(-c3ccncc3)n2)cc1C	-9.7	-2.1	.	.	0.5	.	.
Cc1ccc(C(=O)Nc2ccc(NC(=O)c3ccccc3Cl)c(C)c2)cc1	-1.0	2.7	29.4*	1.4	9.1	26.3*	39.4*
O=C(c1ccncc1F)N1CCC(n2nnc3ncccc32)CC1	1.1	4.5	.	.	-4.0	.	.
Cc1nc(C(=O)NC2CCCCC2)sc1C1(C)CC(c2cccc([N+](=O)[O-])c2)=NO1 (stereo unspecified)	6.6	-0.5	-0.3	-2.0	-0.9	.	.
COc1cccc(NC(=O)c2cnc(SCC(=O)NCc3ccc4c(c3)OCO4)n(C)c2=O)c1	6.7	3.0	25.6*	1.5	6.8	30.4*	43.4*
CC(C)Oc1ccc(C(=O)Nc2ccc(NC(=O)c3ccco3)c(Cl)c2)cc1	4.6	1.0	11.2*	0.1	8.3	15.8*	23.4*
CC(C)CNC(=O)c1cc2nc3c(c(C(F)(F)F)n2n1)CCc1ccccc1-3	5.2	4.1	1.2	-51.2	23.3	.	.
O=C(c1cc([N+](=O)[O-])ccc1N1CCOCC1)N1CCN(c2ccc([N+](=O)[O-])cc2)CC1	-0.5	-2.0	18.0*	-0.9	3.2	7.1	7.1	PG9 binder DR=>67;PGV04 binding DR=>67;PG126 DR counter=>67
COCCCNC(=O)C[C@H]1C[C@@]2(C(=O)OC)C(=C[C@H](COCc3ccccc3)O[C@@H]2C)N(Cc2ccc(Cl)cc2Cl)C1=O	0.0	-3.5	.	.	3.2	.	.
COc1ccc2c(c1)C(C)CC(C)(C)N2C(=O)CSc1ncn[nH]1 (stereo unspecified)	-9.6	1.7	15.7*	2.3	-7.2	10.9*	15.1*
COc1cc(CC(=O)Nc2sc3c(c2C(N)=O)CCCC3)cc(OC)c1OC	3.4	-1.0	9.3*	-1.8	14.1	16.9*	23.3*
O=C1C(=O)N(Cc2cccnc2)C(c2ccc(Br)cc2)/C1=C(\O)c1ccc2c(c1)OCCO2 (stereo unspecified)	-4.9	6.0	20.6*	1.0	-1.2	31.4*	37.1*
CCOc1ccc(C(=O)NC2CCCCCCC2)cc1	6.2	7.8	1.0	2.6	0.6	.	.
SMILES	GC-B act	GC-A act	PG9 binder	V-ATPase pH	NR1D1 modulator	PG9 bind confirm	PGV04 counter	others
Cc1cc(C)c2nc(NC(=O)c3ccco3)sc2c1	-7.5	0.9	-0.6	2.9	2.3	.	.
COc1cccc(C(=O)Nc2cc(C(=O)NCc3ccc(C)cc3)ccc2N2CCC3(CC2)CC(c2ccccc2)=NO3)c1	4.0	-0.8	11.2*	2.2	2.1	3.7	6.3
O=C(CCCCCn1c(=S)[nH]c2cc3c(cc2c1=O)OCO3)NCCc1ccccc1	-8.3	-9.4	19.9*	1.0	18.1	17.5*	24.0*
Cc1nc2ccccc2c(=O)n1Nc1cccc(Cl)c1	-1.7	-1.3	0.4	0.2	0.4	.	.
CC(=O)c1cccc(NC(=O)c2cccc(N3C(=O)c4ccccc4C3=O)c2)c1	8.4	10.0	21.7*	0.0	-10.4	25.5*	22.2*	PG9 binder DR=i;PGV04 binding DR=i;PG126 DR counter=i
O=C(O)CCCC(=O)N1CCN(c2nc(-c3ccccc3Cl)c3cc(Br)ccc3n2)CC1	9.9	10.6	17.0*	-2.1	-4.2	22.8*	33.5*
COC(=O)c1cc2c(-c3ccccc3)c(C)c3ccccn3c-2c1C(=O)OC	-10.7	-13.4	25.6*	-2.8	3.2	34.8*	52.5*
COc1cc(OC)cc(C(=O)Nc2sc3c(c2C(N)=O)CCC3)c1	-6.4	-2.6	50.1*	-1.4	13.4	17.7*	31.2*
COc1ccc(Cn2c(C)nc3c(c(=O)c4ccccc4n3C)c2=O)cc1	3.0	4.2	-1.6	0.9	4.5	.	.
Cc1ccc(C(=O)NCC(=O)OCc2nc3sc(C)c(C)c3c(=O)[nH]2)cc1	-3.0	-3.7	.	.	3.7	.	.

From PubChem
